Shown are actives, neighbours in structure and some others; about 3% of the full set was active somewhere.
SENP8 block-1 = SENP8 protease inhibitors, primary screen, biochemical, luminescence | AID 2540, 2010 | Sentrin-specific protease 8 (Homo sapiens), Q96LD8 | purified SENP8, Z-RLRGG-aminoluciferin cleavage | inhibition, % at 10 µM | hit rate 1.2% among 330,000; in the data active means inhibition above about 50%
Target sequence (Q96LD8 whole entry, looked up): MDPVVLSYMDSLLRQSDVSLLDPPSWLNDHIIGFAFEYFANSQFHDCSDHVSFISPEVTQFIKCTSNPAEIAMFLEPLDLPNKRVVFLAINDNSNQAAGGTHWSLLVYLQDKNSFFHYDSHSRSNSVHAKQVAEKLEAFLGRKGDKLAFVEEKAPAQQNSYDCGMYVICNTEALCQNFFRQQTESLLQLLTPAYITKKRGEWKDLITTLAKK
PPC-1+TRAIL kill = compounds killing PPC-1 cancer cells with TRAIL present, primary screen, TRAIL potentiator project, ATPLite luminescence, uHTS; PPC-1 cells + TRAIL, ATPLite viability luminescence; cell killing (% activity), % at 4 µM or 5 µM; hit rate 0.41% among 220,000;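 active means cell killing above 50% in the first pass at 4 µM, then a duplicate retest at 5 µM averaging 50% or more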;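 further: plate controls were cells with TRAIL plus DMSO for no effect and medium-only wells lacking cells for full effect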
TRAIL sens C8 = viability loss with TRAIL in NB7+C8 cells, primary screen, TRAIL sensitizer project, cell-based, ATPlite luminescence | AID 624354, 2012 | inhibition (viability loss, TRAIL sensitization), % at 10 µM | hit rate 1% among 360,000;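 active means compounds causing at least 50% loss of cell viability in the single-dose screen, relative to plate controls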
SENP8 block-2 = human SENP8 protease inhibitors, primary screen, biochemical, fluorescence, Nedd8 protein substrate, uHTS; recombinant SENP8; Sentrin-specific protease 8 (Homo sapiens), Q96LD8; AID 602440, 2012; inhibition, % at 20 µM; hit rate 0.64% among 360,000; in the data active means inhibition mostly above about 40%, no sharp cut-off; inactive means mostly below about 27%
SENP7 inh = SENP7 protease inhibitors, primary screen, biochemical, luminescence, uHTS. recombinant SENP7, Z-RLRGG-aminoluciferin luminescence, 40 min. inhibition, % at 5 µM. hit rate 1.5% among 330,000. AID 434973, 2010;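 active means inhibition above about 50% at the single test dose, limit read from the data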;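 further: plate controls were DMSO with enzyme for no effect and no enzyme buffer wells for full effect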
Target sequence (Q9BQF6 706-1050 limits assumed): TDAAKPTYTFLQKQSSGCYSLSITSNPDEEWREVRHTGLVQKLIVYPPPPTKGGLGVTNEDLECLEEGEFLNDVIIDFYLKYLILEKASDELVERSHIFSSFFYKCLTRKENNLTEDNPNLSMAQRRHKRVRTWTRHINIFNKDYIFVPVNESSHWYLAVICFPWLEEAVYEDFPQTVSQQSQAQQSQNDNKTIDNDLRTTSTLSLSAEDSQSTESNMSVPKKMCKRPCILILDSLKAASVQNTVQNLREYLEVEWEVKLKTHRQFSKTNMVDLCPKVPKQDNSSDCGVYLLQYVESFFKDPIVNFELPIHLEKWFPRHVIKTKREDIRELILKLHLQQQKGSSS
SENP6 block = SENP6 protease inhibitors, primary screen, biochemical, luminescence, uHTS | Sentrin-specific protease 6 (Homo sapiens), Q9GZR1 | Recombinant SENP6 catalytic domain, aminoluciferin luminescence | inhibition, % at 10 µM | hit rate 1.8% among 330,000;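 active means inhibition above about 50% at the single tested dose, limit read from the data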;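 further: plate controls were DMSO wells with enzyme for no effect and DMSO wells lacking enzyme for full effect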
SENP8 conf = SENP8 protease inhibitors, retest, confirmation, biochemical, luminescence, single concentration; hit rate 40% among 6,200; shares compounds with SENP7 inh; Recombinant SENP8, Z-RLRGG-aminoluciferin luminescence, 60 min; inhibition, % at 12.5 µM;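 active means mean inhibition across replicates above about 50%, limit read from the data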
SENP6 conf = SENP6 protease inhibitors, confirmation, biochemical, luminescence, single concentration; hit rate 58% among 6,200; recombinant SENP6, Z-RLRGG-aminoluciferin luminescence; shares compounds with SENP7 inh; inhibition, % at 12.5 µM
SENP7 confirm = SENP7 protease inhibitors, retest, confirmation, biochemical, luminescence, single concentration; recombinant SENP7, Z-RLRGG-aminoluciferin luminescence, 40 min; hit rate 69% among 6,200; AID 488917, 2010; shares compounds with SENP7 inh; inhibition, % at 12.5 µM
Casp3 select = caspase-3 protease inhibitors, confirmation, selectivity assay for SENP inhibitor project, biochemical, single concentration. shares compounds with SENP7 inh. purified caspase-3, Z-DEVD-aminoluciferin luminescence, 60 min. inhibition, % at 12.5 µM. hit rate 60% among 6,200. AID 488918, 2010;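 active means mean inhibition above about 50%, limit read from the data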;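 further: plate controls were enzyme with DMSO for no effect and wells without caspase-3 for full effect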
Target sequence (P42574 28-227 limits assumed): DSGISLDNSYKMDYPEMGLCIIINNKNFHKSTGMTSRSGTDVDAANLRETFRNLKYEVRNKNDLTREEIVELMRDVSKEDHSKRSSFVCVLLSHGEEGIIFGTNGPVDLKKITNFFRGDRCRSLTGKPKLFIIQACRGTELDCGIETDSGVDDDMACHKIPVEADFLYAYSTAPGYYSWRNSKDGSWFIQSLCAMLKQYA
Luc interf = interferes with luciferase luminescence in SENP counter-screen. shares compounds with SENP7 inh. Pre-incubated SENP8/Z-RLRGG-aminoluciferin, luciferase luminescence interference. inhibition, % at 12.5 µM. hit rate 39% among 6,200. AID 488919;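 active means mean inhibition above about 50% when retested at one dose, limit read from the data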;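 further: plate controls were DMSO wells with completed reaction for no effect and substrate without enzyme for full effect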
Starred values were filed as active, the others as inactive; · = no result shown.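 How the source made its calls, unless noted: active means mean inhibition above about 50% in the one-dose retest (limit read from the data); inactive means the rest.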

SMILES | SENP8 block-1 | PPC-1+TRAIL kill | TRAIL sens C8 | SENP8 block-2 | SENP7 inh | SENP6 block | SENP8 conf | SENP6 conf | SENP7 confirm | Casp3 select | Luc interf
CCCCC[C@@H](/C=C/C1C(=O)C=C[C@H]1C/C=C\CCCC(=O)OC)OC(C)=O (stereo partly drawn) | · | · | 6.8 | 0.6 | · | · | · | · | · | · | ·
CCCCCNCc1ccc(Cl)cc1 | -5.8 | -3.3 | 0.1 | 10.0 | 0.1 | -2.5 | · | · | · | · | ·
CCO/C=C1/C(=O)N(Cc2ccccc2)C(=O)c2ccccc21 | 89.7* | -1.7 | 3.5 | -407.9 | 81.0* | 94.4* | 81.7* | 96.6* | 85.8* | 97.7* | 6.8
O=C(CSc1ncccc1-c1nc2ccccc2[nH]1)N1CCc2ccccc21 | -11.0 | 17.9 | 11.5 | -178.6 | 55.4* | -0.3 | 4.3 | -2.3 | 16.0 | 11.4 | 5.6
O=C1c2ccccc2-c2c1cccc2C(=O)N(CCO)CCO | -1.5 | 1.7 | -5.8 | 10.1 | 4.0 | -0.5 | · | · | · | · | ·
O=C1c2cccc(O)c2C(=O)c2c(O)cc(CO)cc21 | 10.4 | · | · | · | 1.9 | 27.6 | · | · | · | · | ·
CCOC(=O)C1=CCN(S(=O)(=O)c2ccc(C)cc2)C1c1cccc2ccccc12 (stereo not drawn) | · | · | -6.4 | 16.6 | · | · | · | · | · | · | ·
Cc1cccn2c(=O)c3cc(C(=O)NCCC4=CCCCC4)n(C)c3nc12 | 2.8 | · | 15.9 | -374.6 | -0.8 | -11.8 | · | · | · | · | ·
O=C(c1cc2ccccc2[nH]1)N1CCOCC1 | -10.4 | 5.7 | -0.6 | -17.7 | -7.4 | 4.0 | · | · | · | · | ·
CCOC(=O)c1cc2ccc3ccccc3c2s1 | 7.1 | 2.8 | 18.7 | -230.1 | 47.2 | 57.9* | 14.7 | 20.2 | 53.7* | 23.3 | 23.9
Clc1ccccc1N/N=C/c1ccc2c(c1)OCO2 | 88.7* | 16.9 | 6.5 | 0.5 | 74.1* | 95.9* | 97.5* | 98.7* | 101.9* | 91.4* | 89.2*
CC(=NCc1ccco1)c1c(C)[nH]n(-c2nc3ccccc3s2)c1=O | 24.1 | 28.3 | 30.6 | 14.1 | 2.1 | 64.7* | 3.3 | 2.5 | 72.8* | 49.6 | 16.9
Cc1ccc(C)c(S(=O)(=O)C(C#N)c2nc3ccccc3nc2N2CCCC2)c1 (stereo not drawn) | 64.8* | 4.3 | -15.2 | 1.4 | 49.7 | 70.2* | -1.5 | 1.6 | -3.3 | -2.8 | -3.9
COc1cccc(NC(=O)c2ccc3c(c2)N(C)CCS3)c1 | 94.1* | · | 26.3 | -466.0 | 95.9* | 91.2* | 95.2* | 95.7* | 100.3* | 93.8* | 95.6*
Cc1ccc(C(=O)Nc2ccc(C(=O)N3CCCCC3)cc2)o1 | 48.1 | · | -4.3 | 3.1 | 78.0* | 66.0* | 58.5* | 59.6* | 88.8* | 89.2* | 68.5*
CC(=O)N(CN1C(=O)c2ccccc2C1=O)c1cccc(C)c1 | -1.0 | 6.6 | -5.0 | 15.1 | -5.6 | -10.1 | · | · | · | · | ·
Cc1ccc(C(=Cc2ccc([N+](=O)[O-])cc2)C(=O)O)cc1 | · | · | -5.0 | 28.4 | · | · | · | · | · | · | ·
Oc1ccc(-c2nc3ccccc3s2)c(O)c1 | 87.5* | -0.8 | 24.0 | -419.3 | 85.9* | 96.8* | 94.6* | 94.5* | 100.9* | 74.8* | 77.7*
O=C(O)c1ccc(N/N=C2/CCCc3ccccc32)cc1 | 48.2 | -8.0 | 33.0 | -19.2 | 16.7 | 71.5* | 70.7* | 67.8* | 84.3* | 72.7* | 58.0*
COCCn1c(SCC(=O)NC2CCCCC2)nnc1-c1ccncc1 | -9.4 | · | -20.1 | 8.8 | -12.8 | -5.0 | · | · | · | · | ·
O=C(Nc1cccc(F)c1)c1ccc(-c2ccccc2Cl)o1 | 42.4 | 7.5 | -4.2 | -6.5 | 34.3 | 53.6* | 46.6 | 49.6 | 70.3* | 25.4 | 20.7
CC(=O)OCCCNc1cc(Sc2ccc(C)cc2)c2nonc2c1[N+](=O)[O-] | -4.3 | 13.9 | 21.3 | 12.4 | -4.3 | -1.7 | · | · | · | · | ·
O=C(Nc1ccccc1)c1ccc(OC(=O)c2ccccc2)cc1 | 12.7 | · | 5.9 | 4.6 | 81.0* | 53.8* | 3.9 | 8.2 | 12.3 | 9.2 | -0.1
O=C(NCCC(F)(F)F)c1cccc2c(-c3ccc(F)c(F)c3)coc12 | · | · | -15.5 | 9.5 | · | · | · | · | · | · | ·
COC(=O)c1cccc(NC(=O)c2onc3c2CCCC3)c1 | 76.2* | 32.2 | 29.3 | 18.7 | 79.0* | 92.0* | -3.7 | 47.2 | 78.6* | 61.4* | 64.6*
SMILES | SENP8 block-1 | PPC-1+TRAIL kill | TRAIL sens C8 | SENP8 block-2 | SENP7 inh | SENP6 block | SENP8 conf | SENP6 conf | SENP7 confirm | Casp3 select | Luc interf
COC(=O)Oc1nsnc1N1CCOCC1 | 1.5 | -16.8 | 1.1 | 12.9 | -3.0 | 5.9 | · | · | · | · | ·
CC1CN(c2ccc(Cl)cc2[N+](=O)[O-])CCN1S(C)(=O)=O (stereo not drawn) | -4.4 | 8.6 | 4.8 | 22.5 | -5.3 | -8.6 | · | · | · | · | ·
CCOC(=O)c1ccc(-c2ccc(CO)o2)cc1 | 29.2 | 0.0 | 1.3 | -271.8 | 55.5* | 65.4* | 59.5* | 57.2* | 86.2* | 72.8* | 63.8*
CCOc1cc(C(=O)Nc2cccnc2)cc(OCC)c1OCC | 5.0 | · | 6.7 | 2.0 | -3.9 | 18.1 | · | · | · | · | ·
O=C(Nc1ccc2ccccc2c1)c1onc2c1CCCC2 | 64.9* | -12.1 | 26.3 | 0.7 | 51.8* | 80.2* | 38.9 | 81.5* | 93.0* | 60.5* | 43.5
O=C(C1CCC1)N1CCN(c2ccc(Cl)cc2)CC1 | -2.7 | · | 1.5 | 24.7 | 1.3 | -17.9 | · | · | · | · | ·
Oc1ccc(/C(Cc2ccc3ccccc3n2)=N\Nc2ccccc2)c(O)c1 | -2.5 | 2.0 | -4.0 | -14.1 | -1.3 | 0.7 | · | · | · | · | ·
Cn1cc(/C=C/C(=O)c2ccccc2)c2ccccc21 | 63.4* | 34.8 | 59.9* | -251.6 | 78.8* | 69.4* | 5.8 | 73.7* | 88.7* | 44.7 | 42.7
Cn1cccc1/C=N\NC(=O)C1COc2ccc(C(C)(C)C)cc2O1 (stereo not drawn) | -10.1 | · | -1.3 | 15.7 | 2.4 | -5.7 | · | · | · | · | ·

Screening data deposited in PubChem BioAssay by Sanford-Burnham Center for Chemical Genomics.
